Entries with a potency or affinity are not part of this list. The source made the active and inactive calls.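 Rule for the calls: active = fitted half-maximal concentration for loss of cell signal no higher than twice the top valid tested concentration; inconclusive = flat curve at 30 to 70% inhibition, or poor fit; inactive = flat within 30%, signal rise, or potency above limit.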
Experiment: MDA-MB-231 cell growth inhibition, dose response, cytotoxicity control for RAD54 inhibitor project, CellTiter-Glo luminescence, cherry-pick (AID 651692);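 note: more negative values mean stronger loss of viable cell signal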

| Compound | outcome |
| --- | --- |
| COc1ccc(-c2nn(C)c3sc(C(=O)NCCN(C)C)cc23)cc1OC | inactive |
| Cc1[nH]ccc2cc3nc4ccccc4c3cc12 | inactive |
| CCN1CCc2c(sc(NC(=O)c3ccc(C(=O)c4ccccc4)cc3)c2C(N)=O)C1 | inactive |
| CN(C)CCc1cc2c(c3c1ccc1ccccc13)OCO2 | inactive |
| COC(=O)C1=C(C)Nc2nc3ccccc3n2C1c1ccccc1F (stereo not drawn) | inactive |
| COc1ccc(N2C(=O)CSC23CCCCC3)cc1 | inactive |
| Cc1ccc2nc3c(c(Nc4ccc(O)cc4)c2c1)CCC3 | inactive |
| COc1ccccc1C1=NOC(Cn2c(NCCCO)nc3c2c(=O)n(C)c(=O)n3C)C1 (stereo not drawn) | inactive |
| O=C(Nc1ccc(C2=NCCN2)cc1)c1ccc(C(=O)Nc2ccc(C3=NCCN3)cc2)c(Cl)c1 | inactive |
| COc1ccc(-c2cc3nc(NCCN4CCCC4)n(C)c(=O)c3s2)cc1OC | inactive |
| COC(=O)c1c(NC(=O)c2ccc(S(=O)(=O)N3CCOCC3)cc2)sc2c1CCN(C(C)C)C2 | inactive |
| CCn1c(=O)c2cc(C(=O)NCCN(C)C)sc2c2ccccc21 | inactive |
| CCN(CC)CCN(C(=O)c1ccc2ncsc2c1)c1nc2cc3c(cc2s1)OCO3 | inactive |
| CCOC(=O)c1cnc2c(C)c(Cl)ccc2c1NCCCN1CCOCC1 | inactive |
| Cc1ccc2oc(=O)c3cc(C(=O)NCCCN4C(C)CCCC4C)sc3c2c1 (stereo not drawn) | inactive |
| O=C(Nc1ccc(Nc2ccncc2)cc1)c1ccc(Nc2ccnc3ccc([N+](=O)[O-])cc23)cc1 | inactive |
| Cc1cc(N2CCN(C)CC2)nc2ccc(NC(=S)NCCCN3CCN(C)CC3)cc12 | inactive |
| CCCCN(C)CCNC(=O)c1cc2cc3ccc(OC)cc3nc2o1 | inactive |
| COc1cccc2sc3ccc(NCCC4CCCN4C)cc3c(=O)c12 (stereo not drawn) | inactive |
| Cc1ccnc(Nc2nc(-c3sc(C)nc3C)cs2)c1 | inactive |
| COc1cc(NCCCNC(C)C)c2nccc(C)c2c1 | inactive |
| O=C(CS(=O)(=O)c1ccccc1)Nc1ccc(Br)cn1 | inactive |
| CCN1CCN(c2cc(C)c3cc(NC(=S)NCCCN4CCc5ccccc5C4)ccc3n2)CC1 | inactive |
| O=C(Nc1ccccc1)c1cc(S(=O)(=O)N2CCOCC2)cs1 | inactive |
| CCOC(=O)c1cnc2c(C)cc(Cl)cc2c1NCCCN1CCOCC1 | inactive |
| CC1CCCCN1CCNC(=O)c1cc2c(=O)n(C)c3ccccc3c2n1C (stereo not drawn) | inactive |

| Compound | outcome |
| --- | --- |
| COc1ccc2nc(C)cc(Nc3ccc(N4CCOCC4)cc3)c2c1 | inactive |
| CCN(CC)CCCNC(=O)C1CCN(c2ncnc3c2sc2cccc(F)c23)CC1 | inactive |
| CCN(CC)CCCNc1nc2cc(OC)c(OC)cc2c2nc(-c3cccnc3)nn12 | inactive |
| COc1ccc(CCNc2c3ccccc3nc3ccccc23)cc1OC | inactive |
| O=C1C(c2ccc(F)cc2)N(C2CCCCC2)C(=O)CN1C1CCCC1 (stereo not drawn) | inactive |
| COc1ccc(C(=O)Nc2ccc3nc(N4CCN(C)CC4)cc(C)c3c2)c(OC)c1 | inactive |
| C(=C/c1nccc2c1[nH]c1ccccc12)/c1ccc2c(c1)OCO2 | inactive |
| COc1ccccc1C(=O)C(O)c1ccccc1OC (stereo not drawn) | inactive |
| COc1ccccc1CNC(=O)c1cccs1 | inactive |
| CN(C)CCCNc1nc(-c2ccccc2)nc2ccccc12 | inactive |
| NCc1csc(Nc2nncc3ccccc23)n1 | inactive |
| CN(C)CCCN1C(=O)c2cccc3cccc(c23)C1=O | inactive |
| CCn1cc(C(=O)NCCN(C)C)c(=O)c2cc(F)c(N3CCN(C)CC3)cc21 | inactive |
| Nc1cc2c3c(cccc3c1)C(=O)N(CCN1CCCC1)C2=O | inactive |
| Nc1c2ccccc2nc2ccccc12 | inactive |
| CCOC(=O)c1cc(-c2ccncc2)nc2c1c(C)nn2-c1ccccn1 | inactive |
| CC1CCCCC1NC(=O)C1Cc2ccccc2CN1S(C)(=O)=O (stereo not drawn) | inactive |
| CCN(CC)CCNC(=O)c1cc2c(-c3ccc(Cl)cc3)nn(C)c2s1 | inactive |
| CN(C)CCCNc1nc2cc(-c3ccc4c(ccn4C)c3)sc2c(=O)n1C | inactive |
| CCN1CCN(CCCNC(=O)c2cc3c(=O)[nH]c4ccccc4c3s2)CC1 | inactive |
| CCN1CCN(C(=S)Nc2ccc3nc(N4CCN(CC)CC4)cc(C)c3c2)CC1 | inactive |
| CCCN1CCN(CCCNC(=O)c2cc3c(=O)n(C)c4ccccc4c3n2C)CC1 | inactive |
| Oc1ccccc1-c1nc(NCCN2CCOCC2)c2ccccc2n1 | inactive |
| CCOC(=O)c1[nH]c2cc3c(cc2c1CCCN1C(=O)c2ccccc2C1=O)OCCO3 | inactive |
| COc1cc(-c2cnc3c(NC=O)cc(-c4cccc(C(=O)NCCN(C)C)c4)cn23)cc(OC)c1OC | inactive |
| CN1CCN(c2nc(-c3cccc([N+](=O)[O-])c3)nc3ccccc23)CC1 | inactive |

| Compound | outcome |
| --- | --- |
| CCOc1cc2[nH]c(=O)n(Cc3ccc(C(=O)NCCCN4CCC(C)CC4)cc3)c(=O)c2cc1OCC | inactive |
| COc1ccc(CCn2c(=N)c(C(=O)NCC3CCCO3)cc3c(=O)n4cccc(C)c4nc32)cc1OC (stereo not drawn) | inactive |
| Cc1ccc(S(=O)(=O)CCSc2ccc(C(F)(F)F)cn2)cc1 | inactive |
| Cn1c(NCCN2CCCC2)nc2cc(-c3ccccc3)sc2c1=O | inactive |
| CN1CCN(c2nc(-c3ccccn3)nc3ccccc23)CC1 | inactive |
| Nc1cccc2nc3ccccc3cc12 | inactive |
| CN(C)CCCN(C(=O)CCOc1ccccc1)c1nc2ccc(F)cc2s1 | inactive |
| Cc1nc2ccccc2c2oc(C(=O)NCCN3CCCCC3C)cc12 (stereo not drawn) | inactive |
| CCCN(CCC)CCCNC(=O)c1cc2cc3ccc(OC)cc3nc2o1 | inactive |
| CCCN(CCC)CCCNC(=S)Nc1ccc2nc(N3CCN(C)CC3)cc(C)c2c1 | inactive |
| Nc1cc2ccncc2c2ccccc12 | inactive |
| O=c1c2ccccc2sc2ccc(NCCCN3CCOCC3)cc12 | inactive |
| CCCCN(C)CCNC(=S)Nc1ccc2nc(N3CCN(CC)CC3)cc(C)c2c1 | inactive |
| COc1ccc(C(=O)CN2CCN(CCN3C(=O)c4cccc5cccc(c45)C3=O)CC2)cc1 | inactive |
| Nc1c(C(=O)NCCN2CCOCC2)c2nc3ccccc3nc2n1-c1ccc2c(c1)OCO2 | inactive |
| CCCCN(C)CCNC(=O)c1cc2c(-c3cccc(OC)c3)nn(C)c2s1 | inactive |
| OCCN1CCN(c2ncnc3sc(-c4ccccc4)cc23)CC1 | inactive |
| Cc1cccn2c(=O)c3cc(C#N)c(=O)n(CCCN4CCOCC4)c3nc12 | inactive |
| CCCCN(CC)CCNC(=O)c1cc2c(=O)n(C)c3ccccc3c2n1C | inactive |
| CCOc1cc2[nH]c(=S)n(Cc3ccc(C(=O)NCCCN(CC)CC)cc3)c(=O)c2cc1OCC | inactive |
| CCN(CC)Cc1cc2[nH]c3c4ccc(Cl)cc4ncc3c2cc1OC | inactive |
| COc1cc2[nH]c3c(=O)n(CCN(C(C)C)C(C)C)cnc3c2cc1OC | inactive |
| CN(C)CCNc1ncnc2sc(-c3ccccc3)cc12 | inactive |
| CCCN(CCC)c1nc(-c2ccccn2)nc2ccccc12 | inactive |
| CN(C)CCCNc1nc(-c2ccc(Cl)cc2)nc2ccccc12 | inactive |
| CCOC(=O)c1c(C)n(C)c2ccc(OCC(O)CN3CCC(C)CC3)cc12 (stereo not drawn) | inactive |

Reference: PubChem BioAssay AID651692 (Broad Institute, 2012)
